Experimental data as given in PubChem BioAssay.

Biological target: Voltage-gated potassium channel subunit beta-2 (Rattus norvegicus) (UniProt P62483)
Experiment: KvBeta enzyme negative modulators, primary screen, biochemical, NADPH fluorescence (AID 622);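 note: slope of raw intensity against log time taken from 70 to 1610 s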
Settings: recombinant KvBeta, 4-cyanobenzaldehyde reduction, at 10 µM, stronger effect = higher value;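 active = fluorescence slope higher than the sample average by over 3 SD (cut at about -0.22 in these data, passing the limit was not always enough); inactive = the rest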

Voltage-gated potassium channel subunit beta-2 (Rattus norvegicus), sequence (P62483 whole entry, looked up): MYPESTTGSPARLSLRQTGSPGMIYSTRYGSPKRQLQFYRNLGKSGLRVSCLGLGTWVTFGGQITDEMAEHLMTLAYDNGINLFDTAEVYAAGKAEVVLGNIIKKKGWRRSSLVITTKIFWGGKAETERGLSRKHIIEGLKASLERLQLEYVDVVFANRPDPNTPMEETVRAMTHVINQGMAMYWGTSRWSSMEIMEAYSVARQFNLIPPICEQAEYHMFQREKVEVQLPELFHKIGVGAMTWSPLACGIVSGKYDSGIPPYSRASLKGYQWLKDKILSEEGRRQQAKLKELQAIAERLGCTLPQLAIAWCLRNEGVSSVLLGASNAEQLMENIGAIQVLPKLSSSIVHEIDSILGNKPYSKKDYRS

Fluorescence slope, inactive:
CC1CCCN(c2ccc(C(=O)NCc3cccs3)cn2)C1 (centres undefined) -0.614
CC(=O)c1c(OC(=O)c2ccco2)c2ccccc2n1C -0.367
Cc1cc(/C=N/n2cnnc2)c(C)n1-c1cccc(Cl)c1 -0.364
COc1ccc2ccccc2c1CN1CCCC(CO)C1 (centres undefined) -0.422
CCn1c(C(Cc2ccccc2)NC(=O)COC)nc2ccccc21 (centres undefined) -0.536
CC(C)OC(=O)C1C2C=CC3(CN(Cc4cccs4)C(=O)C13)O2 (centres undefined) -0.533
Cc1[nH]c(=O)[nH]c(=O)c1S(=O)(=O)N1CCCC(C(=O)NCc2ccco2)C1 (centres undefined) -0.402
COc1ccc(OC)c(C2CC(=O)NC(SC)=C2C#N)c1 (centres undefined) -0.529
COc1ccc(S(=O)(=O)NCc2ccc3c(c2)OCO3)cc1C(=O)O -0.324
CC(=O)Nc1ccccc1OCc1nnc(-c2cccs2)o1 -0.612
CCn1nnnc1SCC(=O)N1CCOCC1 -0.637
NC(=O)c1c(NC(=O)Cc2cccs2)sc2c1CCC2 -0.483
COC(=O)C(C#N)C(=C1C(=O)CC(C)(C)CC1=O)c1ccc(O)cc1 (centres undefined) -0.319
CCCCn1nnnc1NCc1cccs1 -0.52
CCOC(=O)N1CCC(n2c(SCC(=O)NCc3ccco3)nc3ccsc3c2=O)CC1 -0.386
CCC(=O)N1CCN(c2nc(-c3ccccc3)c3c(c2C#N)CCCC3)CC1 -0.317
c1nc(NCC2(N3CCOCC3)CCCCC2)c2ccsc2n1 -0.612
CC(C)(C)NC(=O)Cn1nnnc1-c1nonc1N -0.618
Nc1scc(-c2ccncc2)c1Cl -0.386
COc1cccc(-n2c(CNc3ccc(F)cc3)nnc2SCC(N)=O)c1 -0.49
COc1ccc(CCNc2oc(-c3ccccc3OC)nc2C#N)cc1 -0.413
CC1(C)CN=C(N2CCN(c3ncnc4sc5c(c34)CCCC5)CC2)S1 -0.379
CC(CN1CCCCC1)OC(=O)c1ccc2c(c1)OCO2 (centres undefined) -0.586
CC(C)CCN(C)C1CCN(S(=O)(=O)c2ccc(F)cc2)CC1 -0.543
